Reference: PubChem BioAssay (NCI)
About 79,000 compounds went through this panel and 15% of them were active in at least one assay; those are over-represented in the sample as a whole. Active and inactive are the calls of the source. No stated cut-off is given here; in the data, active means growth inhibition above about 70%; inactive means the rest.

Legend:
[1] = NCI Yeast Anticancer Drug Screen. Data for the rad50 strain (AID 155);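 further: 0% = growth of vehicle-only cultures of the same strain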; conditions: S. cerevisiae rad50 strain growth inhibition, hits give high values
Outline: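 DNA repair mutant yeast, compound exposure, growth read-out; inhibition is taken relative to vehicle.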

[2] = NCI Yeast Anticancer Drug Screen. Data for the mec2-1 strain (AID 157); conditions: S. cerevisiae mec2-1 strain, hits give high values
Outline: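 Mutant yeast (mec2-1) grown with compound; growth inhibition relative to vehicle control reported.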

[3] = NCI Yeast Anticancer Drug Screen. Data for the sgs1 mgt1 strain (AID 161);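 further: 0% = growth of cultures given vehicle only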; conditions: S. cerevisiae sgs1 mgt1 strain, hits give high values
Outline: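 Percent growth inhibition was derived by comparing compound-exposed mutant yeast with vehicle-exposed cultures. The strain carries alterations in DNA damage repair.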

[4] = NCI Yeast Anticancer Drug Screen. Data for the cln2 rad14 strain (AID 165);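 further: 0% = growth equal to vehicle treated cultures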; conditions: S. cerevisiae cln2 rad14 strain, hits give high values
Outline: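 Readout is yeast growth inhibition versus vehicle-treated controls, using a strain with cln2 and rad14 alterations exposed to compound.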

[5] = NCI Yeast Anticancer Drug Screen. Data for the bub3 strain (AID 167); conditions: S. cerevisiae bub3 mutant strain, hits give high values
Outline: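 In this screen, a yeast mutant lacking normal mitotic checkpoint function is challenged with compound. Relative growth versus vehicle gives the inhibition value.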

[6] = NCI Yeast Anticancer Drug Screen. Data for the mlh1 rad18 strain (AID 175); conditions: S. cerevisiae mlh1 rad18 strain growth inhibition, hits give high values
Outline: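 Genetically defined yeast (DNA repair-deficient) exposed to compounds; growth inhibition determined relative to vehicle.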

[7] = at 5.0 µM (retest, dose inferred, filed as 0.5)
[8] = at 50.0 µM (retest, dose inferred, filed as 5.0)

Measured: growth inhibition

C[n+]1c(-c2cccc(OCCCCCCCCCCOc3cccc(-c4c5cc(N)ccc5c5ccc(N)cc5[n+]4C)c3)c2)c2cc(N)ccc2c2ccc(N)cc21
inactive: [6]; [8] 68%
active: [1]; [7] 99% | [1]; [8] 81% | [1]; at 50.0 µM 79.4% | [2]; [7] 99% | [2]; [8] 84% | [2]; at 50.0 µM 84.4% | [3]; [7] 99% | [3]; [8] 85% | [3]; at 50.0 µM 87.9% | [4]; [7] 99% | [4]; [8] 86% | [4]; at 50.0 µM 88% | [5]; [7] 99% | [5]; [8] 80% | [5]; at 50.0 µM 84.2% | [6]; [7] 97% | [6]; at 50.0 µM 87.7%

O=C1CC(O)C=C1Nc1ccc(Cl)cc1 (centres undefined)
active: [1]; at 50.0 µM 98.8% | [2]; at 50.0 µM 98.2% | [3]; at 50.0 µM 98.7% | [4]; at 50.0 µM 98.5% | [5]; at 50.0 µM 97.8% | [6]; at 50.0 µM 98.5%
inactive: [1]; [7] 3% | [1]; [8] 14% | [2]; [7] -3% | [2]; [8] 29% | [3]; [7] -6% | [3]; [8] 4% | [4]; [7] -8% | [4]; [8] -8% | [5]; [7] -9% | [5]; [8] -22% | [6]; [7] 0% | [6]; [8] 7%

O=C1/C(=C/c2ccccc2Cl)COc2ccccc21
inactive: [1]; [7] 30% | [2]; [7] -15% | [3]; [7] 15% | [4]; [7] 20% | [5]; [7] 32% | [6]; [7] -25%
active: [1]; [8] 97% | [1]; at 50.0 µM 91.5% | [2]; [8] 98% | [2]; at 50.0 µM 93.9% | [3]; [8] 97% | [3]; at 50.0 µM 90.7% | [4]; [8] 97% | [4]; at 50.0 µM 90.8% | [5]; [8] 98% | [5]; at 50.0 µM 90.7% | [6]; [8] 97% | [6]; at 50.0 µM 90.2%
